Data published in PubChem BioAssay (Tox21).
Values joined by “and” are separate entries in the source; they are usually repeats but may differ in a detail not shown here. Identical values can stand only once. Inconclusive results are not listed. A number with no mark means an inactive call. Active and inactive are the calls of the source. Calls follow the shape of the dose curve; as a rule, active = well fitted inhibition curve with a large enough effect in the repeat runs; inconclusive = weak or mixed curves; inactive = no such curve, though single readings can be large or run the other way.
% is scaled to controls: 0 for no effect and ±100 for the full control effect; potency is read from the fitted curve at half-maximal effect.

Assay: qHTS assay to identify small molecule antagonists of the thyroid receptor (TR) signaling pathway (AID 743065); also: nearly all actives have a fitted effect of over 55% in size
Conditions: GH3.TRE-Luc, T3-stimulated luciferase inhibition, 23.5 h; series mostly up to 70.3 µM; activity, negative = inhibition: at the top concentration
Method in brief: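 Antagonism measured as loss of luciferase signal in GH3 cells stably carrying a TRE-luciferase reporter, co-treated with compound and T3 (1 nM final) for 23.5 h at 37 C. Viability was read in the same well by CellTiter-Fluor.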
In the case of `CCCCCCCCCCCC(=O)NCCCN(C)C`, the Potency is reported as 17.2 µM (active).
In the case of `CCOC(=O)c1nc(C(Cl)(Cl)Cl)n(-c2ccc(Cl)cc2Cl)n1`, the Potency is reported as 68.6 µM (active).
With `OCc1c[nH]c2ccccc12` the Potency was 54.5 µM (active).
With `CCCCCCCCCCCCCCCC(=O)OC[C@H](O)[C@H]1OC(=O)C(O)=C1O` the Potency was “inactive”.
For `Oc1ccc(N=Nc2ccccc2)cc1`, the Potency was 61.9 µM (active).
For `c1cc(C(c2ccc(OCC3CO3)cc2)c2ccc(OCC3CO3)cc2)ccc1OCC1CO1` (configuration not stated), the Potency was 12.2 µM (active).
For `CC(C)OC(=O)c1cc2c(OCC(O)CNC(C)(C)C)cccc2[nH]1` (configuration not stated), the Potency was 21.1 µM (active).
With `CC[C@H]1O[C@]2(CC[C@@H]1C)C[C@@H]1C[C@@H](C/C=C(\C)C[C@@H](C)/C=C/C=C3\CO[C@@H]4[C@H](O)C(C)=C[C@@H](C(=O)O1)[C@]34O)O2` the Potency was 5.4 µM (active).
With `CCCCc1oc2ccc(NS(C)(=O)=O)cc2c1C(=O)c1ccc(OCCCN(CCCC)CCCC)cc1` the Potency was 11.9 µM (active).
In the case of `CC(C)(C)c1ccc(C(=O)CCCN2CCC(OC(c3ccccc3)c3ccccc3)CC2)cc1`, the Potency is reported as 13.3 µM (active).
In the case of `CCCCN(CCCC)c1ccc(C(=O)c2ccccc2C(=O)O)c(O)c1`, the Potency is reported as 55 µM (active).
In the case of `CCCC(c1cc(C(C)(C)C)c(O)cc1C)c1cc(C(C)(C)C)c(O)cc1C`, the Potency is reported as 3.1 µM (active).
With `CC(C)(C)NC(=O)[C@@H]1C[C@@H]2CCCC[C@@H]2CN1C[C@@H](O)[C@H](Cc1ccccc1)NC(=O)[C@H](CC(N)=O)NC(=O)c1ccc2ccccc2n1` the Potency was 21.1 µM (active) and 31 µM (active).
For `Oc1c(Cl)cc(Cl)c2cccnc12`, the Potency was 6.68 µM (active).
In the case of `O=C(Nc1ccc(Oc2ccc(Cl)cc2)c(Cl)c1)c1cc(I)cc(I)c1O`, the Potency is reported as 29.8 µM (active).
With `N=C1N=C(N)c2ccccc21` the Potency was 15.4 µM (active).
With `CN(C)c1ccc(C2(c3ccc(N(C)C)cc3)OC(=O)c3cc(N(C)C)ccc32)cc1` the “activity, negative = inhibition” value was 0.142%.
For `CCCCCCCCCCCC[N+](C)(C)CCCCCCCCCCCC`, the Potency was 17.2 µM (active).
For `CC1(C)CCC(C)(C)c2cc(C(=O)Nc3ccc(C(=O)O)cc3)ccc21`, the Potency was 48.6 µM (active).
In the case of `CC(C)=CCOc1ccc(/C=C/C(=O)c2ccc(OCC=C(C)C)cc2OCC(=O)O)cc1`, the Potency is reported as 26.6 µM (active).
In the case of `CSc1ccc2c(c1)C(N1CCN(C)CC1)Cc1ccccc1S2` (configuration not stated), the Potency is reported as 8.41 µM (active).
For `CCCCC(CC)COP(=O)(O)OCC(CC)CCCC` (configuration not stated), the Potency was 61.3 µM (active).
In the case of `O=C(Nc1cccc(C(F)(F)F)c1)c1cc(Br)cc(Br)c1O`, the Potency is reported as 2.98 µM (active) and 1.09 µM (active).
For `CCCCCOC(=O)CCCC`, the “activity, negative = inhibition” value was 10.1%.
With `Clc1ccc2n[nH]nc2c1` the “activity, negative = inhibition” value was 14.3%.
With `CCc1cc(Cc2cc(CC)c(N)c(CC)c2)cc(CC)c1N` the Potency was 48.6 µM (active).
In the case of `CCCCCCCCn1sc(Cl)c(Cl)c1=O`, the Potency is reported as 27.3 µM (active).
With `CCCCCCCCS(=O)C(C)Cc1ccc2c(c1)OCO2` (configuration not stated) the Potency was 62.3 µM (active).
For `NNc1nc(-c2ccc([N+](=O)[O-])cc2)cs1`, the Potency was 30.6 µM (active).
In the case of `O=c1[nH]sc2ccccc12`, the Potency is reported as 3.06 µM (active).
In the case of `CNCc1cc(F)ccc1Oc1ccc(Cl)c(Cl)c1`, the Potency is reported as 30.6 µM (active).
With `C/C=C1/C(=O)C[C@H]2[C@@H]3CCC4=CC(=O)CC[C@]4(C)[C@H]3CC[C@]12C` the Potency was 9.66 µM (active).
